Here are results for 54 sequences from PubChem BioAssay AID1347426 (Functional Genomics Laboratory (NCATS/FGL), 2020).

In all, about 31,000 sequences went through this assay and about 1,400 (4.5%) were called active. Many of the other results were omitted from the sample, so actives are more common in it than they were. A number with no mark means an inactive call.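 Rule for the calls: active = median seed-adjusted z-score above 1 or below -1; inactive = the rest.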

The test is described as follows: Novel Modifiers of Survival Motor Neuron (SMN) Protein: Gene Identification via Genome-wide siRNA Screen.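 Note: luminescence tracks full-length SMN protein made from the SMN2 reporter.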 As to conditions: HEK293T SMN2-luciferase reporter, siRNA knockdown, 72 h; actives lie on both sides. An excerpt:
Spinal muscular atrophy (SMA) is the most common neuromuscular autosomal recessive disorder and one of the leading genetic causes of infant death. SMA results from mutations inducing loss of function or deletion in the survival of motor neuron-1 gene (SMN1), leading to deficiency of the survival motor neuron (SMN) protein. Although a second nearly identical gene, SMN2, is retained in humans, its expression primarily produces an aberrantly spliced isoform that is largely unstable and quickly degraded. We performed a genome-wide RNAi screen using a cell-based reporter assay to identify genes and pathways that modulate SMN protein stability. The screen identified over 200 genes that led to the greatest increase or decrease in luciferase expression.
Using HEK293T cells stably expressing a luciferase reporter that combines the promoter and splicing based cassettes in tandem with the major portion of the native SMN2 cDNA with luciferase, we performed a genome-wide RNAi screen to identify modulators of SMN protein levels. Luciferase is expressed when full-length SMN protein is generated with luminescence signal proportional to SMN protein levels. Our luciferase-based reporter assay was used to screen Ambion Silencer Select Human Druggable Genome siRNA library (10418 genes, 3 unique siRNAs per gene) using lipid-based reverse transfection.
Briefly, 1 pmol of each siRNA was spotted to a well of a 384-well plate (Corning, Corning, NY) and 20 microL of serum-free DMEM containing […] of Lipofectamine RNAiMax (Life Technologies, Carlsbad, CA) was then added to each well. Transfected cells were maintained at 37 degrees C in 5% CO2 for 72 hours, 20 microL of ONE-Glo Reagent (Promega) was added to wells for luciferase quantification. Raw luminescence reads were normalized to Ambion(R) Silencer(R) Negative Control #2 siRNA, then log10 transformed. A robust statistical measure of median absolute deviation (MAD) to standardize siRNA activities from each screen. Common Seed Analysis was used to help prioritize clean hits as opposed to those appearing to arise from seed based off-target effects. Candidate modulators were defined as the genes having a MAD score greater than 1.0 or less than -1.0.
For the sequence GAUAUUGAGCGGUUACAAATT against ATP7B, the median seed-adjusted z-score is 0.0947.

For the sequence GAGUCGAACUUUACUGUCUTT against MLL2, the median seed-adjusted z-score is -2.11 (active).

Take GGCUGUACUUCGUCAUGGATT against PRKCA: the median seed-adjusted z-score is -0.249.

CAAGUUCCUUAACAAGGAATT against EIF2B4: the median seed-adjusted z-score is 0. With CACCUCUAAUCAUCGAUGATT against UAP1 the figure was 0.0411. With GGGUCCCUAUUAUCCAGCATT against BAT3 the figure was 0.567; with CCUCAACUCUAAAUACUCATT against ZNF716, 0; with CAAAGUGACCAAGCAGAGATT against SF3A2, -1.7 (active). Then CACCCUGCAGGUUCCCAUATT against HSD17B14, with 0.386; and GGUUAUGUAGUAACGAGUUTT against ALS2, with 0; and GAGCAGAUCUUUUUAUGCATT against ZNF664, with 1.08 (active).

As to CCGAAUGAGUUUGAACAUATT against ZNF48, the median seed-adjusted z-score was -0.116.

In the case of GCAAGGAGCUAGAGCCUUUTT against MOBKL2B, the median seed-adjusted z-score is -0.613.

GCAUGGAGCAGAUCGUGUUTT against ITPR3: the median seed-adjusted z-score was -1.28 (active). Then CGAGGUGACUGGUACAAGATT against NDUFV1, with -0.653; and GGACCAUUUAGAGAAGGUUTT against WARS2, with 0.21. Regarding GGCUUUUAGAGUACGACAATT against ZFP30, the median seed-adjusted z-score was 0.211. Then GAAUGACCAGAGACAUCUATT against INSR, with 0.172; and CUAUGAAAAUUGCAGGAGATT against GCM2, with -0.241. Turning to GGAAUUCUUUGGGCUGAAATT against MMP1, the median seed-adjusted z-score is 0.205. With GACUACGCCUUGAAGCUAATT against TAF6 the figure was -1.36 (active); with AGAAGUUCAUGGUCGGAGATT against SULT1A1, -0.26. Then ACCUAGAAGUGAACUGUGATT against GP1BA, with 0.0803; and CGGUAUCUAUGACACUGCATT against SLC25A5, with -0.0501. Turning to CCAAUGCCCAGAUUAUGUATT against CELSR2, the median seed-adjusted z-score is -0.493. Then CGCUUGGAGAGGCUACAAATT against FXR2, with -0.133. In the case of GGAGACUUCUUACCCACCATT against PSMD4, the median seed-adjusted z-score was 1.46 (active). With CCGAUCAAGUGAACAUAGATT against AKAP4, the median seed-adjusted z-score is 0.116. Then GGCAUUAUGUGAAGGCGAATT against SMC5, with 0.0666. Then CAAAUCGCCUAAUAAACUUTT against KRT33B, with 0.04; and CGAAUAUACCAGGACGAAATT against SATB1, with 0.

Regarding CCCUCUUCCUUAUCCUGCATT against PITPNM1, the median seed-adjusted z-score was -0.203. Regarding CAAUCGUCAUAAUGUCUAUTT against A2M, the median seed-adjusted z-score is -1.96 (active). Turning to GGUAAACGCAAAGCACUGATT against MAP2K4, the median seed-adjusted z-score was -0.366. Turning to UCACUGAUGUACUACCUAUTT against RPUSD4, the median seed-adjusted z-score is -0.0264. With CUUAAUUCUUGGUCUAUGATT against SP6 the figure was -0.176; with GCAGCUCCAGUAACCUCAATT against ZNF683, -0.452; with GAGGGUCUCUUCUUAAGUATT against CAD, 2.37 (active). Then GAUACGUACUAUGACCGAATT against TGM7, with 0.244; and CUACGAAUCUGUGAAUGAATT against ERH, with -1.25 (active). Then GAACGAGCUGGAUCCAUUATT against ARSF, with 0.111; and GCCUAUAACAUGCAAACUUTT against HOXC5, with 0.507. CUACAGUCGGGAACAUGAATT against CLK3: the median seed-adjusted z-score was -1.11 (active).

As for GGAAAUCUGUCACAUCGUATT against NR1I3, the median seed-adjusted z-score was 0.000933.

GCAGUGUACCCGUCAUUAUTT against SEMA4B: the median seed-adjusted z-score was 0.185. With UGGUGACUCUCAUUUCGCATT against BCAP31 the figure was 0.277; with GGACAAAGCAUUGACAAUUTT against KCNJ13, 0.327. With GAUAUAAAGUCAUGAAGAATT against USP30 the figure was -0.646; with GGAGUUAGCACUAACAUAATT against NUP98, 0.168. Regarding GCCUCACAGGUGCAUCAUATT against TSC2, the median seed-adjusted z-score was 1.11 (active). As for GCUAGACACCGGACCAAAATT against MMP28, the median seed-adjusted z-score was 0.862. Then GAAAGCAACUGACACUCUUTT against ATP2C2, with -0.302. As for GGGUCACAGAGGUCGAUAUTT against PDILT, the median seed-adjusted z-score is -0.0994. Then GGAGGAUAGCAGCAGAAGATT against ATP5I, with -0.871.
